Compound activity from PubChem.
HP1b chromo inh: HP1-beta chromodomain-methylated histone interaction inhibition. P83916. AlphaScreen HP1-beta / biotin-H3K9me3 peptide binding. Potency, µM (titrated, usually from 114 µM), without a hit: top-dose activity change, negative = inhibition, hits mostly inhibitors. 0.56% of 390,000 active. AID 540317; also: nearly all actives have a fitted effect of over 70% in size
Target sequence (P83916 whole entry, looked up): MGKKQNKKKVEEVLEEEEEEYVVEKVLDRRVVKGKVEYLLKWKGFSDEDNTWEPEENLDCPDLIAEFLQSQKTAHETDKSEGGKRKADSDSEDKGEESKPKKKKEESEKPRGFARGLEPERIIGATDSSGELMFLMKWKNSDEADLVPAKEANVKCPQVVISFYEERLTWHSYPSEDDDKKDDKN
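HP1-beta protein (50 nM final) preincubated 30 min at room temperature with biotinylated H3(1-18)K9me3 peptide (50 nM) in PBS pH 7.4, 0.01% Tween-20, then compound added for 30 min. AlphaScreen streptavidin donor/nickel chelate acceptor beads (10 ug/mL final), 30 min dark, luminescence read.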
L3MBTL1 block: inhibitors of human L3MBTL1. Q9Y468. AlphaScreen L3MBTL1–H3K9me1 peptide binding. Potency, µM (doses to about 57.1 µM), for the others: at the highest dose activity, negative = inhibition, actives largely listed as inhibitors. 0.66% of 230,000 active. AID 485360; also: % is scaled to controls: 0 for no effect and ±100 for the full control effect; nearly all actives have a fitted effect of over 60% in size
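L3MBTL1 50 nM + b-AHA-H3(1-15)K9me1 75 nM, 30 min RT; compound added, 30 min RT; streptavidin donor/Ni-chelate acceptor beads 10 ug/mL each final, 30 min RT dark; AlphaScreen read.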
VDR inhibitor: inhibitors of human vitamin D receptor; P11473; VDR-SRC2-3 peptide fluorescence polarization, 2 h; Potency, µM, without a hit: max response, negative = inhibition, usual class: inhibitors; 0.93% of 400,000 active; AID 504847; also: % is scaled to controls: 0 for no effect and ±100 for the full control effect
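Fluorescence polarization assay of small-molecule disruption of VDR binding to coregulator peptide SRC2-3. Compounds and controls pin-transferred, then read after 2 h incubation at ambient room temperature.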
PLK1 PBD inh: blocks phosphopeptide binding to human PLK1 polo-box domain | P53350 | Plk1 PBD binding of FITC phosphopeptide, fluorescence polarization | Potency, µM, for the others: max response, negative = inhibition, usual class: inhibitors | 2.8% of 360,000 active | AID 720504; also: series mostly up to about 57 µM; % is scaled to controls: 0 for no effect and ±100 for the full control effect; nearly all actives have a fitted effect of over 65% in size
Target sequence (P53350 whole entry, looked up, the tested form may be a part): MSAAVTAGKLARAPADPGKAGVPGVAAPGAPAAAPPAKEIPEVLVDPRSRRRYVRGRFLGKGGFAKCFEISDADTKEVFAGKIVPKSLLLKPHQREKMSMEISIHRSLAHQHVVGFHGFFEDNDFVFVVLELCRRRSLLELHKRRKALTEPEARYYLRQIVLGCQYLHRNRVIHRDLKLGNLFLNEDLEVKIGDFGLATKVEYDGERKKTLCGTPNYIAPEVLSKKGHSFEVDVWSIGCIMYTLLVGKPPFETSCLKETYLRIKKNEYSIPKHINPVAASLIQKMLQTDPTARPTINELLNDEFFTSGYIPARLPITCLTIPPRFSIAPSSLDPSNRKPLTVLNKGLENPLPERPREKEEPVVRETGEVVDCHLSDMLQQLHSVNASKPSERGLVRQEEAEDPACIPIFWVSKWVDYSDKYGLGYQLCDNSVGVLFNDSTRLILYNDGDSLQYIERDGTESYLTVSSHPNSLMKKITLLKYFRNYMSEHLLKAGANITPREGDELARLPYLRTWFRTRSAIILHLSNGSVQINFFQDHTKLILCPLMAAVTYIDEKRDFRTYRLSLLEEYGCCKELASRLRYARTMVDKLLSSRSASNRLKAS
BAZ2B inh: inhibitors of human BAZ2B bromodomain. Q9UIF8. AlphaScreen BAZ2B-H3K14Ac peptide displacement. Potency, µM (top dose mostly 114 µM), for inactives: at the highest dose activity change, negative = inhibition, hits mostly inhibitors. AID 504333. 4.4% of 360,000 active; also: % is scaled to controls: 0 for no effect and ±100 for the full control effect; nearly all actives have a fitted effect of over 60% in size
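Protein-peptide AlphaScreen: BAZ2B 50 nM, b-H3K14Ac 50 nM, 1x PBS pH 7.4 + 0.01% Tween-20. Preincubation 30 min RT; cpd 30 min RT (top 110 uM); beads 20 min RT, light-protected.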
JMJD2A Tudor: inhibitors of human JMJD2A Tudor domain; 4.4% of 390,000 active; O75164; AID 504339; AlphaScreen JMJD2A-Tudor / H3K4me3 peptide binding; Potency, µM (doses to about 114 µM), without a hit: at the highest dose activity change, negative = inhibition, usual class: inhibitors; also: % is scaled to controls: 0 for no effect and ±100 for the full control effect; nearly all actives have a fitted effect of over 50% in size
Starred values were filed as active, the others as inactive; u = inconclusive; x = not tested or not shown; [ ] = another dose, or the depositor's remark. Hits are enriched below; roughly 6.9% of the tested compounds scored in any of these assays. Calls follow the shape of the dose curve; as a rule, active = well fitted curve in the direction sought with a large enough effect; inconclusive = small, poorly fitted or top-dose-only effect, or another doubt; inactive = no such curve, though single readings can be large; an effect the other way counts as inactive or inconclusive. Potency is read from the fitted curve at half-maximal effect.

SMILES | HP1b chromo inh | L3MBTL1 block | VDR inhibitor | PLK1 PBD inh | BAZ2B inh | JMJD2A Tudor
Cc1oc(-c2cccc(Cl)c2)nc1Cn1c(SCc2ccccc2F)nc2ccncc21 | 9.1% | x | 7.3% | x | -18.4% | -32.2%
COc1ccc(C(=O)/C(=C/O)N=Nc2ccc(F)cc2)cc1 | -28.9% | u | 0.9% | -4.2% | 31.6µM* | 56.2µM*
Cc1cc2oc(=O)cc(CSc3nc(N)cc(N)n3)c2cc1C(C)C | 1.8% | x | -1.2% | 0.2% | 31.6µM* | -22.3%
c1nc2nc(Nc3ccc(N4CCOCC4)cc3)nc(NC3CCCCC3)c2[nH]1 | x | x | 3.1% | x | x | x
COc1ccc(CNC(=O)c2cccc(N3CCCS3(=O)=O)c2)cc1OC | 32.5% | x | -15.8% | x | -0.7% | 5.5%
CCOc1ccccc1N=Nc1c(C)[nH]n(-c2ccccc2)c1=O | u | 3.3% | -5.1% | -3.8% | u | 44.7µM*
CCOc1cc(CN2CCN(c3cccc(C(F)(F)F)c3)CC2)ccc1OC | u | x | -1.5% | 0.4% | 8.91µM* | 8.91µM*
Cc1cc(C(=O)O)ccc1-c1ccc(/C=C2\SC(=O)N(CC(=O)Nc3ccc4c(c3)OCO4)C2=O)o1 | x | x | x | x | 17.8µM* | x
Cc1ccc(NC(=O)COC(=O)C2CC2(Cl)Cl)cc1C (stereo not drawn) | 2.1% | u | 0.7% | 26.7µM* | 11.3% | u
Cc1cc(C)cc(N2C(=O)CN(Cc3ccccc3)C2=S)c1 | 34.4% | x | -26.4% | 23.8µM* | -0.5% | 3.4%
COc1ccc(CNC(=O)COC(=O)c2cc(-c3ccco3)nc3ccccc23)cc1 | x | x | x | x | 50.1µM* | x
CC(C)(C)c1ccc(N2C[C@@H](COc3ccc(C(=O)O)cc3)CC2=O)cc1 | x | x | 0.5% | x | x | x
COc1ccc(-c2nn3c(C4CCCCC4)nnc3s2)cc1OC | u | 20.2% | u | 21.2µM* | 23.5% | -19.5%
COc1ccc(/C=C2\SC(N)=NC2=O)cc1Cl | 39.0% | x | 10.4% | 0.2% | -17.5% | -22.4%
O=C(O)c1ccc(N/N=C/C2=C(N3CCOCC3)C(=C\c3ccccc3)/CC2)cc1 | u | u | u | u | 50.1µM* | u
CCC1C(=O)C(C)(C)C(=O)OC1c1ccc([N+](=O)[O-])cc1 (stereo not drawn) | 68.2% | 10.0%[2.29 µM] | -2.9% | -14.6% | 1.3% | -20.5%
Cc1[nH]c(-c2ccc(F)cc2)cc1C(=O)N1CCN(c2ccccc2)CC1 | -29.5% | x | 13.4% | -0.6% | u | 56.2µM*
COC(=O)c1ccccc1NC(=O)C1CCN(C(=O)N2CC(C)Oc3ccccc32)CC1 (stereo not drawn) | 24.6% | x | 8.0% | x | -22.1% | -9.5%
COc1ccccc1CCc1nnc(CCC(=O)NC(C)Cc2cccs2)o1 (stereo not drawn) | 14.9% | 17.3% | 10.6% | -15.1% | -3.2% | -9.4%
CCOC(=O)N1CCN(C(=O)c2ccc(CSc3ccc(Cl)cc3)cc2)CC1 | -8.0% | -3.3%[11.4 µM] | -6.7% | 26.7µM* | -20.0% | 44.7µM*
Cc1ccccc1-c1nnc(CN2CCN(c3cc(Cl)ccc3C)CC2)o1 | 23.5% | x | -4.3% | x | -20.6% | -3.1%
CCN(CC)C(=O)c1cnn(-c2ccc(F)cc2)c1-n1cccc1 | 30.1% | x | 11.7% | x | -16.2% | 7.2%
O=c1c2cn[nH]c2[nH]c(=S)n1-c1ccccc1 | 4.6% | 3.5% | 0.2% | -12.9% | -3.8% | 79.4µM*
COc1ccc(C(=O)COC(=O)c2ccccn2)c(OC)c1 | 10.5%[57 µM] | -1.3% | 9.1% | -15.4% | x | -20.0%
O=C(NCCCNC(=O)c1ccccc1F)c1ccco1 | 25.7% | x | 13.0% | -6.3% | -7.8% | -3.4%
SMILES | HP1b chromo inh | L3MBTL1 block | VDR inhibitor | PLK1 PBD inh | BAZ2B inh | JMJD2A Tudor
O=C(c1ccccc1)N1CCN(CC(O)Cn2ccc3ccccc32)CC1 (stereo not drawn) | u | x | 25.8% | 0.0% | 56.2µM* | u
COc1ccc(CCCO[C@@H](Cn2ccnc2)c2ccc(OC)cc2)cc1 | x | x | -5.3% | x | x | x
CCOC1=C2[C@@H](CN(S(=O)(=O)c3ccc(C)cc3)[C@H]2c2ccccc2Cl)[C@H]2C(=O)NC(=O)[C@H]2C1 | x | x | x | -6.8% | x | x
CCn1c(O)c(/C=C2\C=Nc3ccccc32)sc1=Nc1ccc(C)cc1 | 10.0% | -1.5% | -12.6% | -1.4% | 1.5%[57.1 µM] | -25.3%
Cc1ccc(C)c(NC(=S)c2ccccn2)c1 | 6.31µM* | u | -14.0% | 23.8µM* | 20µM* | 79.4µM*
O=C1c2ccccc2C(=O)c2c(NCCCN(CCO)CCO)cccc21 | 25.1µM* | u | 8.1% | u | 28.2µM* | 39.8µM*
COC(=O)C(CCSC)NC(=O)c1cc2c(n(-c3ccc(C)cc3)c1=O)CCCC2=O (stereo not drawn) | 26.8%[57 µM] | u | -17.6% | -19.8% | 50.1µM* | -8.9%
O=c1cnc2cncnc2n1Cc1ccccc1 | x | x | -16.8% | x | x | x
CN1CCN(c2ccc(S(=O)(=O)N3CCCCC3)cc2NC(=O)c2ccc3ccccc3c2)CC1 | -22.9% | -23.5% | -7.6% | -2.8% | u | u
CCOc1ccc(-n2c(-c3ccco3)n[nH]c2=S)cc1 | u | -5.3% | -0.2% | -7.2% | u | 5.62µM*
CCOC(=O)/C(C#N)=C/c1c(N2CCN(CC)CC2)nc2c(C)cccn2c1=O | 24.0% | x | -10.5% | -2.9% | -3.0% | -16.0%
CC(C)(C)c1ccc(C2Sc3ccccc3NC3=C2C(=O)c2ccccc23)cc1 (stereo not drawn) | u | x | -9.0% | x | 8.91µM* | 25.1µM*
Cc1cc(C)cc(S(=O)(=O)c2cnc3ccccc3n2)c1 | u | -14.3% | 39.8µM* | 3.77µM* | 20.1% | 11.2µM*
C=C(C)C(=O)Nc1cccc(C2=NOC3(C2)C[C@H](C(N)=O)N(C(=O)COc2ccc(Cl)cc2)C3)c1 (stereo partly drawn) | 10µM* | x | -9.3% | 23.8µM* | 6.31µM* | 10µM*
O=C(CCCN1C(=O)/C(=C/c2ccccc2Cl)SC1=S)Nc1ccccn1 | u | u | -14.2% | -1.7% | u | 17.8µM*
C[C@@H]1[C@H](c2ccccc2)Oc2ccc(Cl)cc2S(=O)(=O)N1CC1CCCN1C(=O)OC(C)(C)C (stereo partly drawn) | 13.7% | x | u | 23.8µM* | x | -36.0%
Cc1ccc(NC(=O)CN2C(=O)S/C(=C\c3ccccn3)C2=O)cc1 | 37.4% | 13.6% | u | 3.6% | 3.8% | -3.4%
O=C(NCCCN1CCOCC1)/C(=C/c1cccnc1)NC(=O)c1ccccc1 | 34.2% | x | -15.5% | -4.4% | -1.8% | -18.6%
Cc1ccccc1C(=O)Nc1cc(S(=O)(=O)N2CCCCC2)ccc1N1CCN(C)CC1 | 18.8% | -4.2% | 8.2% | 5.97µM* | 7.6% | -21.6%
O=C(CNC(=O)c1ccc(C(F)(F)F)cc1)OC(C(=O)Nc1cc(C(F)(F)F)ccc1Cl)c1ccccc1 (stereo not drawn) | x | x | x | x | x | -19.2%
O=C(O)/C(=C\c1cn(-c2ccccc2)nc1-c1ccc(Cl)cc1)NC(=O)c1ccccc1 | 10.0% | x | -7.2% | -15.2% | -7.7% | -7.2%
COc1cc(/C=C(\C#N)C(=O)NCc2ccccc2)ccc1OCc1ccc(C(=O)O)cc1 | -16.1% | 0.7% | u | 18.9µM* | -17.3% | -16.9%[11.4 µM]
